# Laboratory results: PubChem BioAssay (EPA / NIEHS)
# Active and inactive are the calls of the source. How the source made its calls: active means hit-call score of the fitted dose curve at least 0.9, where 1 is the maximum; inactive means score below 0.9.
# Test: ATG_M_19_CIS: Attagene CIS-FACTORIAL HepG2 Assay for M19 Transcription Factor (Internal Marker) (AID 2282939)
# Settings: HepG2 Attagene CIS-FACTORIAL M19 internal marker reporter; actives raise or lower the signal
# Procedure: ATG_CIS is a cell-based, multiplexed-readout assay that uses HepG2, a human liver cell line, with measurements taken at 24 hours after chemical dosing in a 24-well plate.ATG_M_19_CIS is one of 52 assay component(s) measured or calculated from the ATG_CIS assay. It is designed to make measurements of mRNA induction, a form of inducible reporter, as detected with fluorescence intensity signals by Reverse transcription polymerase chain reaction (RT-PCR) and Capillary electrophoresis technology.Data from the assay component ATG_M_19_CIS was analyzed into 1 assay endpoint. This assay endpoint, ATG_M_19_CIS, was analyzed with bidirectional fitting relative to DMSO as the negative control and baseline of activity. Using a type of inducible reporter, measures of mRNA for gain or loss-of-signal activity can be used to understand the background control at the transcription factor-level as they relate to the gene . Furthermore, this assay endpoint can be referred to as a secondary readout, because this assay has produced multiple assay endpoints where this one serves a background control function. To generalize the intended target to other relatable targets, this assay endpoint is annotated to the background measurement intended target family, where the subfamily is internal marker.
# Human liver HepG2 cells are transiently transfected with multiple reporter transcription units (MRTUs) in 6-well plates using FuGene 6 reagent (Roche; 3 ml FuGene/1 mg DNA). The MRTU constructs are regulated by a cis-regulating element (promoter). […] A major difference between the CIS and TRANS system is that in CIS activities of endogenous TFs are measured, whereas the TRANS assay evaluates changes in activities of exogenous, chimeric NR-Gal4 proteins. […] At the end of 24 hour incubation, total RNA was isolated using TriZol reagent (Invitrogen). The isolated RNA is then reverse-transcribed using oligo(dT) primer and Mo-MLV reverse transcriptase (Invitrogen) with DNAse I (Ambion) treatment for 30 min. The one-tenth of the produced cDNA was amplified by PCR using Taq DNA polymerase (Invitrogen) and two reporter sequence-specific primers. The PCR products were fluorescently labeled by primer extension with 6-arboxyfluorescein (6-FAM) 5'-labeled reporter sequence-specific primer (2 min at 95 C, 20 s at 68 C and 10 min at 72 C) and these products were digested with 5U of HpaI (New England Biolabs) for 2h at 37 C. The fragments were purified using Qiaquick PCR columns (Qiagen), analyzed on an ABI 3130xL genetic analyzer (Applied Biosystems) with peak positions identified by using a set of X-rhodamine (ROX)-labeled MapMarker1000 molecular weight standards (BioVentures). The raw capillary electrophoresis data was processed using Attagraph software (Attagene).
Compound,outcome,AC50
O=C(NC(=O)c1c(F)cccc1F)Nc1ccc(Cl)cc1,inactive,–
C=C(C)[C@@H]1CC=C(C=O)CC1,inactive,–
C=CC(=O)OCC(COC(=O)C=C)(COC(=O)C=C)COC(=O)C=C,inactive,–
N#Cc1cccnc1,inactive,–
Cc1cc(SCc2sc(-c3ccc(C(F)(F)F)c(F)c3)nc2C)ccc1OCC(=O)O,inactive,–
CC(C)(C)c1cc([N+](=O)[O-])cc(C(C)(C)C)c1O,inactive,–
CCOP(=S)(OCC)Oc1ccc(Cl)cc1Cl,inactive,–
CCCCC(CC)COC(=O)Cl (stereo not given),inactive,–
OCCCCO,inactive,–
OCC(c1ccc(Cl)cc1)c1ccc(Cl)cc1,–,48.5 µM (active)
O=C(O)C1(c2ccc3c(c2)OC[C@H](Cc2ccc(-c4ccccc4)cc2)[C@H]3O)CCCC1,inactive,–
CC(c1ccccc1)(c1ccc(O)cc1)c1ccc(O)cc1,inactive,–
C[N+](C)(C)Cc1ccccc1,inactive,–
CN(N=O)c1ccc([N+](=O)[O-])cc1,inactive,–
O=C1C=CC(=O)c2ccccc21,inactive,–
CCCCN(CCCC)C(=S)S,inactive,–
O=[N+]([O-])c1c2ccccc2cc2ccccc12,inactive,–
CCOCn1c(-c2ccc(Cl)cc2)c(C#N)c(Br)c1C(F)(F)F,inactive,–
N#Cc1ccncc1,inactive,–
O=[N+]([O-])c1cccc2ccccc12,inactive,–

Compound,outcome,AC50
O=C(O)COc1ccc(Cl)cc1,inactive,–
O=C(CCl)Nc1ccccc1,–,167 µM (active)
CC(C)[N+](=O)[O-],inactive,–
CCOC(=O)Cc1ccccc1,inactive,–
CCOC(=O)C(SP(=S)(OC)OC)c1ccccc1 (stereo not given),inactive,–
C#C[C@]1(O)CC[C@H]2[C@@H]3CCC4=CC(=O)CC[C@]4(C)[C@H]3CC[C@@]21C,inactive,–
Cc1ccc(OP(=O)(Oc2ccc(C)cc2C)Oc2ccc(C)cc2C)c(C)c1,inactive,–
CS(=O)(=O)c1ccc(C(=O)C2C(=O)CCCC2=O)c(Cl)c1COCC(F)(F)F,inactive,–
C[As+](C)(C)CC(=O)[O-],inactive,–
O=c1oc2ccccc2c(O)c1C(CC(O)c1ccc(-c2ccc(Br)cc2)cc1)c1ccccc1 (stereo not given),inactive,–
Cc1cc(Cl)ccc1OCCCC(=O)O,inactive,–
CC(C)(C1CCC(O)CC1)C1CCC(O)CC1 (stereo not given),inactive,–
COCCl,inactive,–
Cc1cc(Cl)ccc1OC(C)C(=O)O (stereo not given),inactive,–
CCOc1ccc(N)cc1,inactive,–
CC(C)N(C(=O)CCl)c1ccccc1,inactive,–
C[C@]12CC[C@@H](O)C[C@@H]1CC[C@@H]1[C@@H]2CC[C@]2(C)C(=O)CC[C@@H]12,inactive,–
Cc1cccc(OP(=O)(Oc2cccc(C)c2)Oc2cccc(C)c2)c1,inactive,–
Nc1c(Oc2ccccc2)cc(O)c2c1C(=O)c1ccccc1C2=O,inactive,–
CCCCCCCCCCCCc1cccc(S(=O)(=O)O)c1,inactive,–
